Compounds without any hit were thinned out: in the full panel of roughly 83,000, 20% have a hit.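 Cell lines were cultured in 96-well plates, exposed to a single compound concentration, and assessed for percent growth 48 hours later.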 Values without a mark were called inactive. Calls of active or inactive are those of the source. Rule for the calls: active = growth percent below 10; inactive = the rest.
Experiments:
Experiment in all cases: NCI-60 one-dose screen, 48 h (100 = growth as untreated, 0 = no growth, -100 = all killed)
Conditions in all cases: 10 µM unless noted
NCI-H23 lung = system: NCI-H23 lung
NCI-H226 lung = system: NCI-H226 lung
NCI-H322M lung = system: NCI-H322M lung
HOP-62 NSCLC = system: HOP-62 NSCLC
NCI-H460 lung = system: NCI-H460 lung
NCI-H522 lung = system: NCI-H522 lung
A549/ATCC NSCLC = system: A549/ATCC NSCLC
786-0 renal = system: 786-0 renal
COLO 205 colon = system: COLO 205 colon
DU-145 prostate = system: DU-145 prostate
K-562 leukemia = system: K-562 leukemia
MALME-3M melanoma = system: MALME-3M melanoma
MDA-MB-231 breast = system: MDA-MB-231 breast
RXF 393 renal = system: RXF 393 renal
SF-268 CNS = system: SF-268 CNS
SF-295 CNS = system: SF-295 CNS
SF-539 CNS = system: SF-539 CNS
UACC-257 melanoma = system: UACC-257 melanoma
M14 melanoma = system: M14 melanoma

Structure (SMILES)	growth (NCI-H23 lung)	growth (NCI-H226 lung)	growth (NCI-H322M lung)	growth (HOP-62 NSCLC)	growth (NCI-H460 lung)	growth (NCI-H522 lung)	growth (A549/ATCC NSCLC)	growth (786-0 renal)	growth (COLO 205 colon)	growth (DU-145 prostate)	growth (K-562 leukemia)	growth (MALME-3M melanoma)	growth (MDA-MB-231 breast)	growth (RXF 393 renal)	growth (SF-268 CNS)	growth (SF-295 CNS)	growth (SF-539 CNS)	growth (UACC-257 melanoma)	growth (M14 melanoma)
CS(=O)(=O)c1ccc(C(=O)N2N=C(c3ccccc3)CC2c2ccc3c(c2)OCO3)cc1 (centres undefined)	101%	88.7%	99.6%	83.1%	98.5%	87.2%	80.2%	90.8%	81.4%	97.4%	59.9%	104%	96.2%	98.4%	95.2%	100%	103%	79.2%	95.7%
Cc1ccccc1Nc1n[nH]c(Cc2ccccc2)n1	102%	100%	99.1%	94.6%	108%	58%	100%	105%	122%	103%	72%	101%	110%	108%	101%	103%	107%	92.7%	106%
COc1ccc(C2c3cccn3-c3ccccc3N2C(C)=O)cc1 (centres undefined)	99.3%	97.3%	82.6%	88.8%	97.4%	122%	110%	106%	100%	108%	42%	93%	103%	99.2%	95.8%	98.7%	108%	109%	96.2%
Cc1ccc(C)c2c1SC1=NNC(Oc3ccc(Cl)cc3)=C(C#N)C(=N)N12	92.7%	94.2%	101%	103%	99.9%	87.9%	108%	110%	105%	112%	95.1%	123%	99.6%	118%	113%	93.7%	103%	101%	107%
Cc1csc(N/N=C/c2ccncc2)n1	100%	95.9%	109%	99.1%	101%	72.9%	68.8%	88.4%	107%	108%	94.1%	117%	102%	99.5%	114%	108%	106%	78.1%	100%
c1ccc(-c2ccc(-c3ccccc3)[nH]2)cc1	86.5%	86.5%	95.6%	105%	103%	85.7%	88.7%	96.6%	127%	102%	81.1%	96.4%	89.5%	102%	98.6%	109%	93.9%	101%	110%
O=C(C(=O)N1CCCC1)c1cn(CCCn2cc(C(=O)C(=O)N3CCCC3)c3cc(Br)ccc32)c2ccc(Br)cc12	80.3%	85.9%	82.3%	56.1%	53.4%	62%	57.8%	71.4%	106%	62.3%	81.9%	58.1%	82.1%	82.8%	53.7%	-22.4% (active)	69.5%	76.4%	89.2%
CCCCCN(CCCCC)C(=O)C(CCC(=O)O)NC(=O)c1ccc(Cl)c(Cl)c1 (centres undefined)	105%	92.6%	102%	102%	106%	110%	85%	106%	120%	113%	115%	104%	88.1%	106%	110%	110%	113%	111%	109%
C=C1C(=O)O[C@H]2[C@H]1CC/C(COC(=O)NCc1[nH]nc3ccccc13)=C\CC[C@@]1(C)O[C@@H]21	69.4%	65.4%	87.6%	48.6%	28.6%	-68.6% (active)	45.6%	-25.4% (active)	-76.7% (active)	12.2%	2.29% (active)	-43% (active)	49.1%	-18.3% (active)	55.2%	72.6%	4.74% (active)	38%	13.8%
NC(N)=NC1CCCCC1	101%	101%	102%	108%	113%	85.8%	94.1%	98.1%	118%	22.3%	93.5%	101%	117%	97.3%	-15.8% (active)	120%	105%	90.6%	103%
CC(C)(C)OC[C@@H]1N=C(c2ccc(Br)cc2)Nc2nc3ccccn3c2C1=O	71.5%	78.1%	84.8%	54.5%	41.3%	33.4%	51.6%	94.2%	62.7%	82.7%	25.3%	51.5%	61.5%	61.6%	74.3%	30.9%	75.7%	62.3%	46.4%
O=C(/C=C/c1ccc(F)cc1)N1CCN(C(=O)/C=C/c2ccc(C(F)(F)F)cc2)CC1	106%	108%	106%	109%	116%	92%	96.9%	107%	126%	109%	104%	98.6%	96.8%	120%	114%	119%	123%	97.3%	97.4%
Cc1ccc(NC(=O)c2sc3nc4c(cc3c2N)C(=O)CCC4)cc1Cl	100%	102%	109%	110%	106%	96.1%	101%	104%	128%	109%	93%	112%	113%	117%	115%	80%	102%	95.1%	122%
Cc1nn(-c2cccc(Cl)c2)c(C)c1N=Nc1ccc(Br)cc1	96.9%	101%	102%	86.9%	103%	68.6%	66.1%	89.7%	102%	101%	89.2%	95.1%	93.1%	110%	96.5%	91.8%	90.7%	53.2%	95.6%
Oc1ccc(-c2nc3ccccc3s2)cc1CN(Cc1ccccn1)Cc1ccccn1	17.5%	5.38% (active)	9.63% (active)	10.9%	2.66% (active)	-7.33% (active)	2.38% (active)	-3.75% (active)	16%	24.2%	11.8%	8.24% (active)	25.3%	40.5%	17.7%	13.5%	3.91% (active)	-0.146% (active)	-29.7% (active)
CCOCCNc1ccc(S(=O)(=O)c2ccc(N)cc2)cc1N	92.5%	94.6%	101%	110%	109%	96%	91.5%	108%	110%	119%	107%	109%	118%	130%	97.1%	96.2%	109%	92.8%	112%
